# Screening data: PubChem BioAssay, National Center for Advancing Translational Sciences (NCATS)
# G9a inh: blocks human histone lysine methyltransferase G9a; hit rate 8.8% among 350,000; G9a H3K9 monomethylation, AlphaScreen, 2 h; Q96KQ7; Potency, µM (titrated, usually from 102 µM), hits mostly inhibitors; AID 504332; note: nearly all actives have a fitted effect of over 75% in size
# Target sequence (Q96KQ7 913-1193 limits assumed): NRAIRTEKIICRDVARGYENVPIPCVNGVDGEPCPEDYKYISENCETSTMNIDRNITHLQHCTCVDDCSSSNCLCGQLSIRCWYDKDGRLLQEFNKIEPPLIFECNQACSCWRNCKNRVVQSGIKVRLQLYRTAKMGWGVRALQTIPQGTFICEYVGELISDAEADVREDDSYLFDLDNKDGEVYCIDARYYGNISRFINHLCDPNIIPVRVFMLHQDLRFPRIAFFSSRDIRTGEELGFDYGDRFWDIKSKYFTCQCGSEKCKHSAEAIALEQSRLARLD
#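 AlphaScreen detection with an anti-monomethyl H3K9 antibody quantified product after a 2 h room-temperature reaction containing 500 nM biotinylated H3K9 peptide, 20 µM SAM and 20 nM enzyme, which had been preincubated 15 min with compound.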
# HP1b binding inh: blocks HP1-beta chromodomain binding to methylated histone tails; P83916; AlphaScreen HP1-beta / biotin-H3K9me3 peptide binding; Potency, µM (top dose mostly 114 µM), usual class: inhibitors; hit rate 0.56% among 390,000; note: nearly all actives have a fitted effect of over 70% in size
# Target sequence (P83916 whole entry, looked up): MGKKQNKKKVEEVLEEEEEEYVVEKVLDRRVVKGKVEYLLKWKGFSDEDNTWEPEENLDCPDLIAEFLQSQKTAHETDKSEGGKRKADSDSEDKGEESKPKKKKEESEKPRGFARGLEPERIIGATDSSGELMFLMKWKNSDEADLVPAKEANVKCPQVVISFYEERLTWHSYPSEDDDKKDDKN
#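 AlphaScreen: HP1-beta (50 nM) preformed 30 min with biotin-H3(1-18)K9me3 peptide (50 nM) in PBS pH 7.4, 0.01% Tween-20. Compound added for 30 min at RT, then streptavidin donor/nickel chelate acceptor beads (10 ug/mL) for 30 min.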
# JMJD2A Tudor: inhibitors of human JMJD2A Tudor domain. O75164. AlphaScreen JMJD2A-Tudor / H3K4me3 peptide binding. Potency, µM (series often up to 114 µM), usual class: inhibitors. hit rate 4.4% among 390,000; note: nearly all actives have a fitted effect of over 50% in size
# BAZ2B inh: blocks human BAZ2B; Q9UIF8; AlphaScreen BAZ2B-H3K14Ac peptide displacement; Potency, µM (top dose mostly 114 µM), usual class: inhibitors; hit rate 4.4% among 360,000; note: nearly all actives have a fitted effect of over 60% in size
#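 Multi-concentration screen (max 110 uM) measuring displacement of acetylated histone H3 peptide from BAZ2B by AlphaScreen, using 50 nM protein, 50 nM peptide and 10 ug/mL streptavidin donor plus Ni-chelate acceptor beads.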
# Sfp inh: Sfp phosphopantetheinyl transferase inhibition; Biochemical Sfp PPTase activity, qHTS; hit rate 3.5% among 310,000; Potency, µM, usual class: inhibitors;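 note: the enzyme is Sfp with the accession as filed and its product quenches rhodamine fluorescence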
#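 Fluorescence-quenching assay with 15 nM Sfp, 5 uM rhodamine-CoA and 12.5 uM BHQ-2-labelled ybbR peptide in pH 7.6 Hepes/MgCl2 buffer. Enzyme was pre-incubated with compound for 15 min at room temperature. Rate was taken from the 30-min fluorescence change (525/598 nm).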
# L3MBTL1 inh: blocks human L3MBTL1; Q9Y468; AlphaScreen L3MBTL1–H3K9me1 peptide binding; Potency, µM (titrated, usually from 57.1 µM), usual class: inhibitors; hit rate 0.66% among 230,000; AID 485360; note: nearly all actives have a fitted effect of over 60% in size
#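 L3MBTL1 50 nM + b-AHA-H3(1-15)K9me1 75 nM, 30 min RT; compound added, 30 min RT; streptavidin donor/Ni-chelate acceptor beads 10 ug/mL each final, 30 min RT dark; AlphaScreen read.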
# Hits are given with their value; n = inactive; u = inconclusive; x = no result shown; ! = not confirmed by another sample; [ ] = remark or other dose. The list is not random: actives were taken first. Their share in the collection is about 12%. Calls come from the whole dose curve; as a rule, active = well fitted curve in the direction sought with a large enough effect; inconclusive = small, poorly fitted or top-dose-only effect, or another doubt; inactive = no such curve, though single readings can be large; an effect the other way counts as inactive or inconclusive.
SMILES,G9a inh,HP1b binding inh,JMJD2A Tudor,BAZ2B inh,Sfp inh,L3MBTL1 inh
COc1cc(Cn2ccnc2)c(OC)cc1Cn1ccnc1,u,n,n,79.4µM,n,n
COc1ccc(-n2c(=O)c(-c3ccccc3)nc3cnc(N4CCOCC4)nc32)cc1,n[0.501 µM],x,x,x,n,x
Cn1c(SCC(=O)c2ccc(F)cc2)nc2cccnc21,n,n,n[11.4 µM],n,n,n
COc1ccccc1CNS(=O)(=O)c1cc(C(=O)NCC2CCCO2)c(Cl)cc1Cl (stereo not drawn),x,n,n,x,x,n
CCOC(=O)c1cccc(NC(=O)c2ccc3c(c2)nnn3C2CCCC2)c1,n,n,n,n,x,x
Cc1cccc(OCCn2c(SCC(=O)O)nc3ccccc32)c1,u,n,n,n,x,x
COC1CCN(C(=O)c2ccc3oc(Cc4ccc(Cl)cc4)nc3c2)CC1,n,n,n,n,n,x
O=C(O)COc1cccc(/C=C2/SC(=S)N(Cc3ccccc3)C2=O)c1,44.7µM,n,50.1µM,u,n,x
CCOC(=O)c1cc([N+](=O)[O-])cc([N+](=O)[O-])c1Sc1ncnc2nc[nH]c12,x,n,n,x,x,x
Nc1nc(-c2ccc(Br)cc2)cs1,u,n,79µM,50µM,n,x
CC(C)Cc1nnc(NC(=O)CCc2c[nH]c3ccccc23)s1,n,n,n,n,n,x
C#CCOCCOCCOCCNc1nc(N2CCOCC2)nc(N2CCN(C(=O)[C@H]([C@@H](C)CC)n3cc([C@@H](N)CC(C)C)nn3)CC2)n1,n[12.7 µM],n,n,n,n,n
Cc1nc(N2CCN(Cc3ccc(Cl)cc3)CC2)c2oc3ccccc3c2n1,x,n,n,u,22.4µM,n
COc1ccc(N2CCN(C(=O)CSc3nc4[nH]ncc4c(=O)n3-c3cccc4ccccc34)CC2)cc1,40µM,n,n,n,n,x
Cc1ccc2oc3c(c(=O)c2c1)C(c1ccc(O)cc1)N(CCCN(C)C)C3=O (stereo not drawn),n,n,n,n,x,x
Nc1ccc2oc(Cc3ccc(Cl)cc3)nc2c1,13µM,n,u,n,x,x
N#C/C(=C/c1ccccc1[N+](=O)[O-])c1nc(C2CC2)cs1,u,u,89.1µM,10µM,n,u
CN(C)CCN(C(=O)c1ccc2c(c1)CCCC2)c1nc2cc3c(cc2s1)OCCO3,x,u,45µM,n,n,x
CC(=O)Oc1ccc2c(c1OC(C)=O)OCC1(O)Cc3c(cc(OC(C)=O)c(OC(C)=O)c3OC(C)=O)C21 (stereo not drawn),x,x,x,x,n,x
O=C1CCCC(O)=C1C(C#Cc1ccccc1)C1=C(O)CCCC1=O,0.89µM,u,16µM,n,n,n
O=S(=O)(c1ccccc1)c1nc(-c2ccccc2)oc1N1CCCC1,n,n,79.4µM,n,n,n[2.29 µM]
O=C(C[n+]1ccn(-c2ccccc2)c1)c1ccc([N+](=O)[O-])cc1,u,n,n,n,n,x
Cc1ccc(NNC(=O)c2c(C)noc2C)cc1Cl,7.08µM,n,n,n,n,n
COc1cccc(C2/C(=C(\O)c3ccc4c(c3)OCCO4)C(=O)C(=O)N2CCCN2CCOCC2)c1OC (stereo not drawn),3.5µM,n,n,n,n,x
C#CCn1c(=NC(=O)c2cccs2)sc2cccc(OC)c21,n,n,n,n,79.4µM,x
SMILES,G9a inh,HP1b binding inh,JMJD2A Tudor,BAZ2B inh,Sfp inh,L3MBTL1 inh
CCCCC(O)C(=O)Nc1cc(C(F)(F)F)ccc1Cl (stereo not drawn),x,x,n,x,x,x
Cn1c(=N)n(CC(=O)c2ccc(Br)s2)c2ccccc21,u,n,n,n,n,x
c1ccc(-c2nn3c(Cn4nnc5ccccc54)nnc3s2)nc1,u,n,u,n,15.8µM,u
CCCSc1nnc(Cc2cc(=O)[nH]c(=O)[nH]2)n1-c1cc(C)ccc1C,u,n,14.1µM,n,n,n
CCN(CC(=O)NCc1ccc(Cl)cc1)C(=O)/C=C/c1ccc(Cl)c([N+](=O)[O-])c1,n,n,n,u,79µM,x
CC(=O)c1ccc(NC(=O)CCS(=O)(=O)c2ccc3c(c2)n(C)c(=O)c(=O)n3C)cc1,u,n,79.4µM,79.4µM,n,n
COc1ccc(-c2csc(NC(=S)NC(=O)/C=C/c3ccco3)n2)cc1OC,n,n,n,n,n,n
Cc1ccccc1NS(=O)(=O)c1ccc2[nH]c(=O)[nH]c2c1,n,n,n[11.4 µM],n,n,n
CCOc1cccc2sc(N(CCCN(C)C)C(=O)c3ccc(S(=O)(=O)N4CCc5ccccc5C4)cc3)nc12,x,n,n,n,n,x
O=c1c2ccccc2nc(/C=C/c2ccccc2)n1CCc1ccccc1,n,n,n,n,n,n
CCOC(=O)/C(=N\Nc1ccc(OC)cc1)c1csc(Nc2ccccc2)n1,n[12.7 µM],n,39.8µM,u,n,x
NC(C(=O)N[C@@H]1C(=O)N2C(C(=O)O)=C(Cl)CS[C@H]12)c1ccccc1 (stereo partly drawn),2.38µM!,x,x,x,x,x
CC(C)NC(=O)Cn1ncn2c(cc3cc(F)ccc32)c1=O,n,n,n,n,x,x
CCC(=O)N1CCc2cc(S(=O)(=O)CCC(=O)Nc3cc(Cl)ccc3OC)ccc21,13µM,n,14µM,x,x,x
O=C1Nc2ccccc2/C1=N\N=C\C1=C(N2CCOCC2)C(=C\c2ccccc2)/CC1,u,x,x,7.08µM,31.6µM,n
CN(C)CCn1c2c(c(SCC(=O)N3CCc4ccccc43)nc1=O)CCCC2,n[0.501 µM],n,n,n,x,n
COc1cc(OC)cc(C(=O)Oc2c(Sc3ccccc3)c(C)nn2C(C)(C)C)c1,n,n,n,n,x,x
NS(=O)(=O)c1ccc(NC(=S)NC(=O)C2CCCC2)cc1,71µM,n,n,n,n,x
CCOC(=O)c1[nH]c2ccc(OC)cc2c1NC(=O)CCN1CCC(C)CC1,4.47µM,n,n,n,n,x
COc1ccc(NC(=O)c2oc3ccccc3c2NC(=O)C23CC4CC(CC(C4)C2)C3)cc1,n,n,n,n,x,x
O=C(CN1C(=O)COc2ccccc21)NCCCN1CCCCC1,n,n,n,n,n,x
c1ccc2[nH]c(C3CC3)nc2c1,n,n,n,n,n,n
CCCCC/C=C\C/C=C\C/C=C\C=C\C(=O)CCCC(=O)O,n,x,x,x,n,x
O=c1[nH]c2c(s1)C(c1ccccc1)C1C3CCC(C3)C1S2 (stereo not drawn),45µM,n,n,n,n,x
CC(C)[C@H](N)c1cn([C@@H](CC(N)=O)C(=O)N2CCNCC2)nn1,n[12.7 µM],n,u,u,x,n
CC(C)(C)OC(=O)N/N=C\c1ccc[nH]1,n,n,n,n,n,x
O=C(Nc1nc(N2C(=O)c3ccccc3C2=O)n(-c2ccccc2)n1)c1ccccc1,n,n,u,u,0.89µM,n
